# Experimental data from PubChem BioAssay AID1508600 (Functional Genomics Laboratory (NCATS/FGL), 2020).
# Screen size: about 53,000 sequences; about 3,700 (7%) were called active. Many of the other results were omitted from the sample, so actives are more common in it than they were. Unmarked numbers belong to inactive results.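 Rule for the calls: active = gene knockdowns whose robust z-score for IL-1 alpha signal is at least 2 or at most -2, so actives lie on both sides; inactive = the rest.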
# Test: Components of the Cytosolic LPS Sensing Pathway: Gene Identification via Genome-wide siRNA Screen;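 note: robust z of the log signal after scaling to non-targeting control siRNA wells of the plate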
# Details: RAW264.7 macrophages, IL-1a HTRF, actives lie on both sides, screened at 100 nM (by protocol), cells primed 5 h with Pam3CSK4 first
# How it was run: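 Knockdown: 100 nM siRNA, 48h, RAW264.7. Stimulation: Pam3CSK4 5 h, then LipidA via TransIT-TKO 24 h. Output: supernatant IL-1a HTRF, negative-control-normalized, log robust z-score; viability by CellTiter-Glo.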
row,Sequence,z-score
1,CCGGAGGUUCCAACAAACUTT against Dlx1,-0.591
2,GCAUGUUUACGUUCCUGACTT against Slc2a12,-0.0386
3,GCACUCAUUGCCAGGGUCATT against Pycard,-2.54 (active)
4,GGCAAGGCUACUACUUGCATT against Fgf14,-0.117
5,GGGUCUUUGUACAGAUUGCTT against Olfr275,0.0844
6,GGAGAGAAAGAAUUUCAUCTT against Chordc1,0.185
7,CCAAGUCAGUGCUGUAAAGTT against F830104G03Rik,-1.58
8,GGUCUUAAGGAGAAAUGAATT against Cbln2,-0.48
9,GGUUUACAAGAGUUACAGUTT against Brpf1,0.493
10,GGAAAAACAGUGCAGAUGGTT against Smchd1,0.228
11,GCCUCCAACUGAACAAAUUTT against Tnfrsf14,0.0618
12,GGCAGCAGUUAAUUUACUUTT against Mmp21,-1.71
13,GGCCUAAACACGGUUUUCATT against Ppm1n,3.72 (active)
14,GGAAGAGAAGCUGAACAAGTT against Gja1,2.53 (active)
15,GGCAGUAGUGAACAGAGACTT against Krt222,-0.199
16,GGAUCCUGCUCAAAAAAGUTT against Arxes1,-0.431
17,GGGUCAUGAAACCUACCUUTT against Hikeshi,0.182
18,GCAGUCAUGGGUUCUUAAGTT against Gng3,0.109
19,GGUGUGAGUGUAAGUUUAUTT against Wnt16,1.1
20,GGAAGAAGAACUGAAGACATT against Ctnnbl1,2.22 (active)
21,GGAUAAUUGGGAUGAUGACTT against Sem1,-2.24 (active)
22,GGAGUAUCGUAAUGCGGACTT against C4b,0.598

row,Sequence,z-score
1,GGAAUCUCCACCAUACAGGTT against Vmn1r26,-0.263
2,GGCUGUCAUGCAUUAUAUGTT against Tfeb,-0.535
3,GCAUGACAGUCAACACAAGTT against Slc35f6,2.04 (active)
4,GCUCUACAGUAGAACAAACTT against Efcab5,1.18
5,GGUGAAAUCCUGAUGUUUUTT against Vps33b,0.301
6,CGGGCAAUGUCAGAUUGUGTT against Vmn1r75,1.41
7,CCUGCAUUUACUCAACUUGTT against Snrpe,-1.74
8,GGUAAUGGAAAUGAACAAATT against Zfp353-ps,0.381
9,CCAAUCUCCUGUUGUUAAATT against Mlf1,0.557
10,AAGCUUCAACAUCAGUUUGTT against Olfr1392,-1.54
11,GGUGGAGAAGCUCAUUGCUTT against Zap70,0.444
12,CGCAGACAAGAAAUGAAGGTT against Hnf4aos,-1.98
13,GGGAGAAGUGCUGUGGAUUTT against Fras1,0.401
14,GGCUGGUACUCCAUUUUAGTT against Neil2,0.0451
15,GGAGGUUUUACUCAAACAUTT against Sec14l2,1.35
16,GGAGGGAAAACCACAAGACTT against Dppa4,0.514
17,GGAUGAUGACUUCCUAGGGTT against Cpne7,-0.622
18,CGGUCUUUAUUACAUAAUCTT against Ptpro,-0.757
19,GCUAAUCGAAGUUGAAAUUTT against Soga3,-0.316
20,GGUUUAAGAAUGAAGUGGATT against Mtmr3,-1.18
21,CGUCUAGGAAGGAAACAGGTT against Stk32a,-1.54
22,GGCAUCCAAUCCUGUGGAGTT against Bcl11a,-0.62

row,Sequence,z-score
1,GCAGAUAUUUUUGUAAGCATT against Csmd1,-0.644
2,GGACAACCAAAAUGCAUUUTT against Zic3,0.517
3,GCCAUGCUCACUGAACUUCTT against Nanp,-2.3 (active)
4,GACUACAAAGGAGAGCAAATT against Igfbp6,2.07 (active)
5,GGGAAUGAGUCAGCUCUUUTT against Cd163,-0.667
6,GGACUUCACAAGACUUCAATT against Nfam1,2.06 (active)
7,GGCGAAGUGGUUAAAAGUGTT against Ifnar1,-0.141
8,CCGCUCUUUUACAGCUGGATT against Rsl1d1,1.99
9,CCUUAUCUAUAACUCUGCUTT against Tirap,-0.772
10,GGACACAAGUUUUCAGAUCTT against Elmod2,3.02 (active)
11,GGACAACGUGCUCAUUAGUTT against Zfp709,0.0713
12,GCACCUCCUUAUGUGUCAUTT against Chrm2,0.729
13,GGGCAUAUUUGGAAUCUGATT against Rtn4,2.51 (active)
14,GGAUGAACUAUACCAUGGCTT against Tmem132c,1.07
15,GCGAAUUCGUGAGAAGAGCTT against Ripk4,-0.884
16,CCAAGAGAUUGCUAAUUGCTT against Runx1t1,-0.695
17,GCCCAACGUGGUGUACAUUTT against Gask1b,4.04 (active)
18,GGCGGAGUAGACUUCAUAUTT against Olfr593,0.363
19,GCCACAAUGGGCAGUCUUATT against Kcp,0.0139
20,CGAUUUUACCAACCGCUGCTT against Chtf18,0.702
21,GCAGAUCAAUGACUAUAGATT against Arhgef11,0.858
22,GCUUCACGAUUAAAACUAATT against Ltb4r1,0

row,Sequence,z-score
1,CCCACUUGUGGCAGUGUACTT against Stub1,0.818
2,GGUUAAGUCCCUAGGACAUTT against Blzf1,0.998
3,CGUUUUUCUCUAACUUACATT against Ldlrad3,2.6 (active)
4,GGAAUUGAGACCCAAUAUUTT against Cnot7,-0.353
5,GCAAAACCAUUUCGAAACATT against Slc41a3,0.363
6,GGAUGAUUGAGAUAGCGAATT against Polr1e,0.608
7,GGUUCUAUGUUGACAAUCATT against Osgin2,0.621
8,GGUUAAUGAGCUCUGUAAATT against Pknox1,-0.508
9,GGAAUGAGAAGAGAGGAUCTT against Rpp25,-0.239
10,GCUCAAUAGCUCAAAGUUUTT against Chsy3,-0.197
11,GGGUUUCUGUGAGAGACAATT against Ube2f,1.01
12,GGAUGAAUAAGGACAGAUUTT against Phospho2,0.335
13,GACCCUUUUCACCAAGACATT against Tecr,0.989
14,GGGCAAACUCUAGAGCUACTT against Pdgfrl,-0.0578
15,GCCAAUUUGACUUGUAAGUTT against Slc22a3,1.4
16,GGCGGCACAAAUUGUUUUUTT against Gimap9,-2.03 (active)
17,GGUAUUGAGUAUCUUAGGUTT against Atf7,-0.543
18,GGCAACCAUUAAAUGUUUATT against Trim59,-0.54
19,GGAUGAUUCUGGGUUACAGTT against Pwwp3a,-2.26 (active)
20,CCAUAUGGCUUGUGGCAGATT against Scn1b,-0.245
21,GGCAUAUGUUGAAACUAUUTT against Sel1l3,1.29
22,GGUCAUCCUCAAGAUGAAGTT against Zfp819,-2.82 (active)

row,Sequence,z-score
1,GGGACGAUGUCACUAUUAATT against Myrip,1.31
2,GCGAGCCAAGUUUGAACUUTT against Elovl6,1.42
3,GGGUGAUUGAUCACUACUUTT against Olfr279,0.784
4,GGAUGUAAAAUGCAGUUUATT against Tmsb4x,0.855
5,GCACCAUUAAGGUUGCCAATT against Nudt11,-1.16
6,GGAAUACACUCAAUAUUGATT against Nupl1,-2.59 (active)
7,GGAACUUGAACUAAAAAUGTT against Eaf1,2.5 (active)
8,GCGACAAGAGGCUUUAGCATT against Selenos,0.692
9,CGGUUUUGUCAAAGCCCUGTT against Junb,0.322
10,GGUGAUGGUGUAAAAUACATT against Dab2,4.98 (active)
11,GGUAGCUAAGAAGUUUAUUTT against Dck,1.55
12,GGAUGCAUUUCUGAGCCACTT against Tacc2,-1.62
13,GGCCCAUUUUGGUGUGCAUTT against Hyal3,-2 (active)
14,GGAACACUGGAAGAAAGAUTT against Arhgap35,-1.21
15,GGAAGUGGUGGCCAUCAAGTT against Stk25,1.08
16,CCUCAAAUUAUUGUUGGCATT against Ppip5k1,-2.07 (active)
17,CCCAGCAGGCCAUAUUAGUTT against Cks1b,0.377
18,GGAAAGAAAAAUCAGAGAATT against Adprhl1,-0.866
19,GGUUUAGGCAACUAAGUUGTT against Stat5a,0.426
20,CGGUUAGUCUGUCAGUAUCTT against Xrcc3,0.488
